These results are taken from the antibiotic and cytotoxicity screens of Wong et al. (2023).

Each structure is given as a SMILES string. Among all 39,000 compounds or so, about 1,500 (3.8%) were called active. The sample as a whole holds a higher share of actives than the screen did.

The test system of the assay is HSkMC (human skeletal muscle cells). The assay is described as follows: cytotoxicity call (relative viability < 0.9). Particulars: 10 µM.
On to `C[C@@H]1CCCCO[C@@H](CN(C)C(=O)c2ccccc2)[C@H](C)CN([C@H](C)CO)C(=O)c2cc(NC(=O)Nc3cccc4ccccc34)ccc2O1`, for which the cytotoxicity call was “inactive”.

For `C[C@@H]1CCCCO[C@@H](CN(C)CC2CCCCC2)[C@@H](C)CN([C@H](C)CO)C(=O)c2cc(NC(=O)Nc3ccc(F)cc3)ccc2O1`, the cytotoxicity call is “inactive”.

Take `C[C@@H]1CN([C@@H](C)CO)C(=O)Cc2cc(NS(=O)(=O)c3ccccc3)ccc2O[C@H]1CN(C)Cc1ccc(Cl)c(Cl)c1`: the cytotoxicity call is “active”.

Turning to `C[C@H](CO)N1C[C@H](C)[C@@H](CN(C)Cc2ccc(Oc3ccccc3)cc2)Oc2c(NC(=O)C3CCCCC3)cccc2C1=O`, the cytotoxicity call is “active”.

Take `C[C@H]1CN([C@@H](C)CO)S(=O)(=O)c2ccc(-c3cccnc3)cc2O[C@@H]1CN(C)C(=O)c1cccc(F)c1`: the cytotoxicity call was “inactive”.

For the molecule `C[C@H](CO)N1C[C@H](C)[C@@H](CN(C)Cc2ccc(Cl)c(Cl)c2)Oc2ccc(NS(=O)(=O)c3ccc(Cl)cc3)cc2CC1=O`, the cytotoxicity call was “inactive”.

For the molecule `Nc1ccc2oc3c(c2c1)CCCC3`, the cytotoxicity call is “inactive”.

As to `COCC(=O)Nc1ccc2c(c1)OC[C@@H](C)N(C(=O)Cc1ccccn1)C[C@@H](C)[C@H](OC)CN(C)C2=O`, the cytotoxicity call was “inactive”.

On to `COCCOC(=O)N1C(=O)[C@@]2(c3cc(C#Cc4ccc(OC)cc4)ccc31)[C@H](C(=O)N1CCc3cc(OC)c(OC)cc3C1)[C@H]1C(=O)O[C@H](c3ccccc3)[C@H](c3ccccc3)N1[C@@H]2c1ccc(OCCO)cc1`, for which the cytotoxicity call is “inactive”.

`Nc1cc(Cl)ncn1`: the cytotoxicity call was “inactive”.

Regarding `COc1cccc(S(=O)(=O)N[C@H]2CC[C@@H](CCn3cc(-c4ccccc4OC)nn3)O[C@@H]2CO)c1`, the cytotoxicity call is “inactive”.

Regarding `COc1cccc(S(=O)(=O)Nc2ccc3c(c2)[C@H]2C[C@@H](CC(=O)NCc4ccccc4F)O[C@@H](CO)[C@H]2O3)c1`, the cytotoxicity call was “inactive”.

Consider `C[C@@H]1CN([C@@H](C)CO)C(=O)c2ccccc2-c2ccccc2CO[C@@H]1CN(C)Cc1cccc(C(F)(F)F)c1`, for which the cytotoxicity call is “active”.

`NC(=O)CSc1ccccn1`: the cytotoxicity call is “inactive”.

Consider `Cn1cnc(S(=O)(=O)N2C[C@H](O)COC[C@@H]3O[C@H](CC(=O)NCc4ccc(F)cc4)CC[C@H]32)c1`, for which the cytotoxicity call was “inactive”.

On to `C[C@@H]1CN([C@H](C)CO)C(=O)c2cc(NS(=O)(=O)c3cccs3)ccc2O[C@@H]1CN(C)CC1CC1`, for which the cytotoxicity call is “inactive”.

As for `C[C@H](CO)N1C[C@H](C)[C@H](CN(C)Cc2ccc(Cl)c(Cl)c2)Oc2c(NC(=O)Nc3ccc(C(F)(F)F)cc3)cccc2C1=O`, the cytotoxicity call was “inactive”.

With `CS(=O)(=O)Nc1ccc2c(c1)[C@@H]1C[C@@H](CC(=O)NCc3ccc(-c4ccccc4)cc3)O[C@@H](CO)[C@@H]1O2`, the cytotoxicity call was “active”.

Consider `O=C(C[C@@H]1C[C@@H]2c3cc(NC(=O)NC4CCCC4)ccc3O[C@@H]2[C@@H](CO)O1)NCc1ccc(-c2ccccc2)cc1`, for which the cytotoxicity call is “inactive”.

Turning to `C[C@@H]1CN([C@H](C)CO)C(=O)Cc2cc(NC(=O)CCCCCC(=O)Nc3ccccc3N)ccc2O[C@@H]1CN(C)CC1CCCCC1`, the cytotoxicity call was “active”.

`Cn1cc(N2C[C@]3(COCCN(C(=O)C4CC4)C3)OCC2=O)cn1`: the cytotoxicity call was “inactive”.

Consider `C[C@@H]1CN([C@@H](C)CO)C(=O)c2cc(NC(=O)Nc3ccccc3)ccc2O[C@@H]1CN(C)C(=O)Nc1cccc2ccccc12`, for which the cytotoxicity call is “active”.

As to `C[C@H](CO)N1C[C@H](C)[C@@H](CN(C)CC2CCCCC2)OCCCC[C@H](C)Oc2ccc(NC(=O)CCCCCC(=O)Nc3ccccc3N)cc2C1=O`, the cytotoxicity call was “inactive”.

Take `C[C@@H]1CCCCO[C@@H](CN(C)C(=O)c2ccccc2)[C@@H](C)CN([C@@H](C)CO)C(=O)c2cc(NC(=O)CCC(F)(F)F)ccc2O1`: the cytotoxicity call was “inactive”.

With `O=C(CCCCCCC(=O)Nc1ccc([C@H]2O[C@@H](CN3CCCCCCC3)C[C@H](c3ccccc3)O2)cc1)NO`, the cytotoxicity call was “inactive”.

For the molecule `Oc1cccc(c1)/C/1=C/2\CC/C(=C(\c3cccc(c3)O)c3ccc([nH]3)/C(=C\3/C=CC(=N3)/C(=C\3/C=CC1=N3)c1cccc(c1)O)c1cccc(c1)O)N2`, the cytotoxicity call is “active”.

Consider `COc1ccc(cc1)CN1CC[C@]2(CC1)CN([C@H](CO)c1[nH]c3cc(ccc3c12)OC)C(=O)Nc1ccc(cc1)F`, for which the cytotoxicity call was “inactive”.

With `COc1ccc(S(=O)(=O)N(C)C[C@@H]2OCCCC[C@H](C)Oc3ccc(NS(=O)(=O)c4ccc(Cl)cc4)cc3C(=O)N([C@H](C)CO)C[C@H]2C)cc1`, the cytotoxicity call is “inactive”.

Turning to `C/C(=N\N)c1ccc2ccccc2c1`, the cytotoxicity call is “inactive”.

For the molecule `C[C@@H]1CN([C@H](C)CO)C(=O)Cc2cc(NS(=O)(=O)c3ccccc3)ccc2O[C@H]1CN(C)Cc1ccc(Oc2ccccc2)cc1`, the cytotoxicity call is “inactive”.

`C[C@@H]1CN([C@H](C)CO)S(=O)(=O)c2ccc(-c3cccnc3)cc2O[C@H]1CN(C)C(=O)NC1CCCC1`: the cytotoxicity call is “inactive”.

In the case of `C[C@@H]1CCCCO[C@@H](CN(C)S(=O)(=O)c2ccc(Cl)cc2)[C@@H](C)CN([C@H](C)CO)C(=O)c2cc(NC(=O)Nc3cccc4ccccc34)ccc2O1`, the cytotoxicity call is “inactive”.

Turning to `C[C@@H]1CN([C@@H](C)CO)C(=O)c2cc(NS(=O)(=O)c3cn(C)cn3)ccc2O[C@H]1CN(C)C(=O)Nc1ccc2c(c1)OCO2`, the cytotoxicity call was “inactive”.

Take `C[C@@H]1CN([C@@H](C)CO)C(=O)Cc2cc(NC(=O)Cc3cn(C)c4ccccc34)ccc2O[C@H]1CN(C)Cc1ccc(-c2ccccc2)cc1`: the cytotoxicity call is “inactive”.

For the molecule `C=C1[N-]O[N+](O)=C1CN(Cc1c(C)no[n+]1[O-])OC(C)=O`, the cytotoxicity call was “inactive”.

Turning to `Cc1ccc(S(=O)(=O)Nc2ccc3c(c2)CC(=O)N([C@H](C)CO)C[C@H](C)[C@@H](CN(C)Cc2ccc(Oc4ccccc4)cc2)O3)cc1`, the cytotoxicity call is “inactive”.

As to `Cc1ncc[nH]1`, the cytotoxicity call is “inactive”.

With `C[C@H](CO)N1C[C@H](C)[C@H](CN(C)Cc2ccc(-c3ccccc3)cc2)Oc2ccc(NC(=O)NC3CCCCC3)cc2CC1=O`, the cytotoxicity call is “inactive”.

For `CC(C)NC(=O)Nc1ccc2c(c1)C(=O)N([C@@H](C)CO)C[C@H](C)[C@@H](CN(C)Cc1ccc(Cl)c(Cl)c1)OCCCC[C@@H](C)O2`, the cytotoxicity call is “inactive”.

With `C[C@@H]1CN([C@H](C)CO)C(=O)c2cccc(NC(=O)C3CCOCC3)c2O[C@@H]1CN(C)S(=O)(=O)c1cccs1`, the cytotoxicity call was “inactive”.

Turning to `C[C@@H]1CN([C@H](C)CO)C(=O)CCCn2cc(nn2)CO[C@H]1CN(C)C(=O)Nc1ccccc1C(F)(F)F`, the cytotoxicity call is “inactive”.

Turning to `C[C@H]1CCCCO[C@H](CN(C)Cc2ccc(Cl)c(Cl)c2)[C@@H](C)CN([C@@H](C)CO)C(=O)c2cc(NS(=O)(=O)c3ccccc3)ccc2O1`, the cytotoxicity call is “inactive”.
